Source: PubChem BioAssay

Assay: MM1S cell viability effects, profiling panel, calcein-AM fluorescence, 48 h, basal (AID 1165);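 further: viability of MM1S multiple myeloma cells under basal unstimulated conditions; test concentration not given here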
Conditions: higher = more signal

SMILES | z-score
CN(C)C(=O)[C@@]1(CCS(=O)(=O)c2ccccc2)N=C(c2ccc(OCCCO)cc2)O[C@H]1c1ccccc1CN=[N+]=[N-] | -0.582
Cc1ccc(S[C@]2(C(=O)NCc3ccccc3)CC(=O)N(C3Cc4ccccc4C3)[C@@H]2c2ccc(CO)cc2I)cc1 | -2.33
C=C(C)[C@@H]1CC=C(C(O)C2C=CC3C(=O)N(C4CCCCC4)C(=O)C3N2Nc2ccc(OC)cc2)CC1 (stereo partly specified) | 0.0801
CC(C)(C)N1CC=CC23O[C@@H]4C=CCCOC(=O)C4[C@H]2C(=O)N(CCCO)[C@@H]3C1=O (stereo partly specified) | -0.685
CN(C)C(=O)[C@]1(Cc2ccccc2N=[N+]=[N-])N=C(c2ccc(OCCCO)cc2)O[C@@H]1c1ccccc1CN=[N+]=[N-] | -2.39
COC(=O)[C@@]1(Cc2ccc(OC)cc2)[C@H]2c3cc(C(=O)N4CCCC4)n(Cc4ccc(C)o4)c3C[C@H]2CN1C(=O)c1ccccc1 | -3.31
[N-]=[N+]=NCc1ccccc1C[C@]1(C(=O)NCCN2CCOCC2)N=C(c2ccc(OCCCO)cc2)O[C@H]1c1ccccc1 | -0.338
CCCCCCC#C[Si](O[C@H](c1ccccc1)c1cn(Cc2cccc(Cl)c2)nn1)(C(C)C)C(C)C | 0.481
COCCOC(=O)N1C(=O)[C@@]2(c3cc(C#CC4(O)CCCCCC4)ccc31)[C@H](C(=O)N1CCN(c3ncccn3)CC1)[C@H]1C(=O)O[C@H](c3ccccc3)[C@H](c3ccccc3)N1[C@@H]2c1ccc(O)cc1 | -1.12
COc1ccc(C(=O)Nc2ccc3c(c2)[C@]2(O[C@@H](CCO)[C@H]([Si](C)(C)c4ccc(OC)cc4)[C@H]2C)C(=O)N3Cc2ccccc2)cc1 | -2.64
COc1ccc([Si](C)(C)[C@@H]2[C@@H](CCO)O[C@]3(C(=O)N(Cc4ccccc4)c4ccc(N5CCCCC5=O)cc43)[C@H]2C)cc1 | -1.58
C#CCNS(=O)(=O)N(C)C | 0.716
COCCCNC(=O)[C@]1(CCS(=O)(=O)c2ccccc2)N=C(c2ccc(OCCCO)cc2)O[C@@H]1c1ccccc1 | -0.223
CC(=O)NCCCC[C@@H]1NC(=O)[C@@H]2C[C@H](C(=O)NCCCC[N+](C)(C)C)[C@H](c3cccc(OCCO)c3)N2C1=O | -0.265
CCCC[C@@H](O)C1=C(COc2ccccc2)Cn2c(=O)n(-c3ccccc3)c(=O)n2[C@H]1CO | 0.356
C=CCOC(=O)[C@H]1[C@@H]2C(=O)O[C@@H](c3ccccc3)[C@@H](c3ccccc3)N2[C@@H](c2ccc(OCCOC(=O)[C@H]3C[C@H]4C(=O)N[C@@H](CCCCN(C)C)C(=O)N4[C@H]3c3ccc(O)cc3)cc2)[C@]12C(=O)Nc1ccccc12 | -1.54
C=CCNC(=O)[C@H]1[C@@H]2C(=O)O[C@@H](c3ccccc3)[C@@H](c3ccccc3)N2[C@@H](c2ccc(OCCO)cc2)[C@]12C(=O)N(C(=O)OCCOC)c1ccc(C#CC3=CCCCC3)cc12 | -1.96
COC(=O)[C@@]1(Cc2ccccc2)[C@H]2c3cc(C(=O)N4CCCC4)n(Cc4ccc(OC(F)(F)F)cc4)c3C[C@H]2CN1C(=O)c1ccccc1 | -1.89

SMILES | z-score
COc1ccc([Si](C)(C)[C@H]2[C@H](CCn3cc(CCO)nn3)O[C@@]3(C(=O)N(Cc4cccc(N5C(=O)c6cccc7cccc5c67)c4)c4ccccc43)[C@@H]2C)cc1 | -2.83
COC(=O)[C@@]1(Cc2ccc(F)cc2)[C@H]2c3cc(C(=O)N4CCCC4)n(Cc4ccccc4)c3C[C@H]2CN1C(=O)c1ccccc1 | -2.1
CCC[C@@H]1C[C@@]1(CCC)[C@@H](NC(=O)c1ccco1)c1ccc(Cl)cc1 | -1.6
C[C@@]1([C@@H](NC(=O)c2cccs2)c2ccc(-c3ccccc3)cc2)C[C@H]1C1CCCCC1 | -2.17
O=C1O[C@H](c2ccccc2)[C@H](c2ccccc2)N2[C@H]1[C@@H](C(=O)N1CCN(c3ncccn3)CC1)[C@]1(C(=O)Nc3ccc(C#CCCO)cc31)[C@H]2c1ccccc1OCCO | -0.445
C=C(COC)C(=O)CC[C@H](OC(=O)c1ccccc1-c1ccccc1C(=O)O)c1ccc(CO)o1 | 0.232
COCC(=C=CC[C@@H](O)c1ccccc1OCCO)C[C@@H](O)c1ccccn1 | -0.591
COC(=O)C(CC#Cc1ccc2c(c1)[C@]1(C(=O)N2)[C@H](c2ccc(OCCO)cc2)N2[C@H](c3ccccc3)[C@H](c3ccccc3)OC(=O)[C@H]2[C@@H]1C(=O)O)C(=O)OC | 0.47
COCCCNC(=O)[C@]1(Cc2ccccc2CN=[N+]=[N-])N=C(c2ccc(OCCCO)cc2)O[C@@H]1c1ccccc1CN=[N+]=[N-] | -2.79
C=C(C(=O)CC[C@H](OC(=O)c1cccnc1)c1ccc(OCCO)cc1)C(C)C | -3.3
CC(C)CNC(=O)[C@@]1(C)c2ccccc2C(=O)N(Cc2ccccc2)[C@H]1c1ccc(CO)cc1 | -0.408
CC(C)(C)OC(=O)CC[C@]1(C(=O)O)COC(c2ccc(OCCCO)cc2)=N1 | -0.97
COc1ccc([Si](C)(C)[C@@H]2[C@@H](CC(=O)N(CCO)Cc3ccccc3)O[C@]3(C(=O)N(Cc4ccc(N5CCOC5=O)cc4)c4ccccc43)[C@H]2C)cc1 | -2.35
CCCCC=C[C@@H](NC(=O)CCc1ccccc1)c1ccccc1 | -3.31
C=C(/C(=C/C[C@@H](OC(=O)c1ccncc1)c1ccccc1OCCO)c1cnc2ccccc2c1)C(C)C | -3.1
C=C(CCCC)/C(=C/C[C@@H](OC(=O)c1ccncc1)c1ccccc1OCCO)c1cc(C(=O)OC)ccc1OC | -3.26
CC(C)N1C(=O)c2ccccc2[C@](C)(C(=O)O)[C@@H]1c1ccc(CO)cc1 | 0.0364
COC(=O)[C@@]1(Cc2ccc(OC)cc2)[C@H]2c3cc(C(=O)N(C)C)n(Cc4cc(C)n(C)n4)c3C[C@H]2CN1C(=O)c1ccccc1 | -0.407
